# Screens deposited in PubChem by NMMLSC.
# Anthrax LF prot – blocks Bacillus anthracis lethal factor protease; P15917; multiplex microsphere protease cleavage assay, LF; inhibition, % at 10 µM; 360,000 tested, 0.12% active; also: plate controls were buffer without enzyme for full effect and enzyme alone for no effect
# Target sequence (P15917 whole entry, looked up): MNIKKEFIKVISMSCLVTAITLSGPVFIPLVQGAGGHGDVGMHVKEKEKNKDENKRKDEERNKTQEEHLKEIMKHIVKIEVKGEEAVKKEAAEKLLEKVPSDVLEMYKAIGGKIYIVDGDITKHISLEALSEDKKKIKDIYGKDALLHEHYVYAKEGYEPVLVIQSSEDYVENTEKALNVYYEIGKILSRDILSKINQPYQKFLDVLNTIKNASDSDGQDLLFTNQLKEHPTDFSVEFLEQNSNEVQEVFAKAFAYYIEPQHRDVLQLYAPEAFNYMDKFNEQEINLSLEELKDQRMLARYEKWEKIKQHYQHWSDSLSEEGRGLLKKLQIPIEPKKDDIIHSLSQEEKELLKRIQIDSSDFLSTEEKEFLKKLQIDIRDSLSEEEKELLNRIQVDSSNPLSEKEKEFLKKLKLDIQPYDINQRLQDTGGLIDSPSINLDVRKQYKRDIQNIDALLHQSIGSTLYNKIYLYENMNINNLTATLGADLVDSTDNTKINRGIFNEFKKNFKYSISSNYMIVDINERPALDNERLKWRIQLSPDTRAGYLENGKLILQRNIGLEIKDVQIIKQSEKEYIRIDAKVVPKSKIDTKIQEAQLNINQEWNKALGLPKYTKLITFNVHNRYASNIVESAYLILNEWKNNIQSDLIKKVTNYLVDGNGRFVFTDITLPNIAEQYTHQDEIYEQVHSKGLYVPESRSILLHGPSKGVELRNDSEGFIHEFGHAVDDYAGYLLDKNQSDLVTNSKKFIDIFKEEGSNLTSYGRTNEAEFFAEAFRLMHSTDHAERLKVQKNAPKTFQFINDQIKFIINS
# BoNT F protease – BoNT F light chain protease inhibition; Multiplex microsphere protease cleavage assay, flow cytometry; inhibition, % at 10 µM; 360,000 tested, 0.22% active; in the data active = inhibition above about 35%, passing the limit was not always enough; inconclusive = no clear call, values can overlap the other calls; also: plate controls were buffer without enzyme for full effect and enzyme alone for no effect
# BoNT-A LC inh2 – blocks Botulinum neurotoxin A light chain protease | 360,000 tested, 0.17% active | inhibition, % at 10 µM | AID 588499 | multiplex microsphere protease substrate cleavage, flow cytometry; also: plate controls were buffer without enzyme for full effect and enzyme alone for no effect
# Bead autofluor – compound fluorescence in toxin protease inhibitor counterscreen | compound autofluorescence counterscreen, microsphere flow cytometry; hits give high values | fluorescence intensity (no concentration beside the values) | 360,000 tested, 3.1% active | AID 624483; in the data active = fluorescence intensity above about 16000; inconclusive = no clear call, values can overlap the other calls
# * marks the source's active call; other numbers are inactive results; ? = inconclusive; . = no result shown. A selection: hits, their analogues and other compounds. The true share with any hit is near 3.5%. Rule as the data show it, unless noted: active = inhibition above about 30%; inconclusive = no clear call, values can overlap the other calls; inactive = below that.
SMILES,Anthrax LF prot,BoNT F protease,BoNT-A LC inh2,Bead autofluor
O=C1Nc2cc(C(=O)N3CCN(c4ccccn4)CC3)ccc2S/C1=C\c1ccccc1,1.6,-0.2,0.3,5077
CCOc1ccc(-c2cc(C(=O)N3CCN(c4ccccn4)CC3)c3ccccc3n2)cc1,-0.5,-0.1,-0.6,22531*
COc1cc(C=C2NC(=O)NC2=O)ccc1O,-6.2,2.9,-0.3,3587
CC1=C(C(=O)N(C(C)C)C(C)C)CC(CC(=O)NCCCCc2ccccc2)C(=O)N1CCCN1CCCC1=O (stereo not drawn),-1.8,-0.9,0.5,6232
FC(F)(F)c1ccc(/C=N/N2CCN(Cc3cccc4ccccc34)CC2)cc1,-9.1,-9.2,-3.7,17471*
COc1ccc(C2C(C(=O)Nc3cc(OC)c(OC)c(OC)c3)c3ccccc3C(=O)N2C)cc1OC (stereo not drawn),1.4,-1.7,0.5,3172
CCOc1ccccc1NC(=O)c1cnc(NS(=O)(=O)c2ccccc2)nc1,-2.9,2.6,-1.4,4158
Cc1c(NC(=O)c2ccc(N(C)S(C)(=O)=O)cc2)c(=O)n(-c2ccccc2)n1C,-4.8,-15.2,-2.4,6194
Cc1ccc(C2CC(c3cccs3)n3nc(N)nc3N2)cc1 (stereo not drawn),2.2,-1.5,0.9,16364*
COc1ccccc1NC(=O)N(Cc1cccs1)Cc1cc2cc3c(cc2[nH]c1=O)OCO3,-0.6,-0.7,0.3,2179
COc1cnc(SCc2c(Cl)cccc2Cl)nc1Cl,-6.7,-7.1,-3.4,20944*
CCc1nnc(NC(=O)CCC(=O)Nc2ccccc2)s1,-2.4,-12.8,-1.3,3825
CC(O)(CS(=O)(=O)Cc1ccccc1)C(=O)Nc1cccc(C(F)(F)F)c1 (stereo not drawn),0.2,1.1,0.7,20560*
COc1ccccc1NS(=O)(=O)c1cccc(C(=O)NCC(c2ccccc2OC)N2CCCC2)c1 (stereo not drawn),0.3,8.1,1.0,20056*
O=C(c1cccc(S(=O)(=O)N2CCN(c3ccc(F)cc3)CC2)c1)N1CCCC(C(F)(F)F)C1 (stereo not drawn),6.3,4.7,-1.2,?
O=C(c1ccncc1)N1CCN(S(=O)(=O)c2cccc(F)c2)CC1,1.1,-3.5,1.8,5073
O=C(COc1ccc(F)c(Cl)c1)N1CCCCCCC1,-2.2,-16.8,-2.4,3868
O=c1c2ccccc2nc(-c2ccc(F)cc2)n1NCc1ccccc1O,-0.8,-8.3,-0.9,2781
O=C1C2C3C=CC(C3)C2C(=O)N1c1cccc(N2C(=O)C3C4C=CC(C4)C3C2=O)n1 (stereo not drawn),-4.5,-0.9,0.5,22915*
COc1ccc(C(CNC(=O)c2cccc(S(=O)(=O)N(C)c3ccccc3)c2)N2CCCC2)cc1 (stereo not drawn),-6.0,27.0,8.7,59722*
CC1CCCCC12NC(=O)N(CC(=O)NC(=O)NCc1ccco1)C2=O (stereo not drawn),-1.8,-2.3,0.6,22867*
Cc1ccc(CNc2ncnc3c2cnn3-c2ccccc2)cc1,1.4,-1.3,-1.5,16965*
C=CCn1c(NCc2ccccc2O)nc2ccccc21,-13.8,?,-0.2,2781
Cc1coc2c1c(C)cc1oc(=O)c(CC(=O)NCC(=O)NCC(=O)O)c(C)c12,3.4,-5.4,-3.8,3252
O=C(c1ccccc1)N1CCN(c2ccccc2)CC1,-0.5,-5.6,-0.5,2922
SMILES,Anthrax LF prot,BoNT F protease,BoNT-A LC inh2,Bead autofluor
CCOC(=O)c1ccccc1NC(=O)c1ccc(Cl)c(S(=O)(=O)N2CCOCC2)c1,-8.8,0.7,?,21650*
C/C(=N\NC(=O)c1sccc1-n1cccc1)c1cccs1,0.9,0.1,-1.8,4671
CCCCCCC(=O)Nc1ccc(C(=O)N2CCCC2)cc1,-5.5,-3.5,-0.5,11443
COc1ccc(Cc2nc(-c3ccccc3)no2)cc1,-1.8,-3.9,-2.1,21271*
COc1cc(CNC2CCCCCC2)cc(OC)c1OC,-0.4,1.7,0.8,22719*
CN(C)C(=O)CSc1nnc(CCNC(=O)OC(C)(C)C)o1,-2.9,4.1,0.4,22750*
C=C(C)C1CC=C(C)/C(=N\NC(=O)CCC(=O)Nc2ccc(C)c(C)c2)C1 (stereo not drawn),0.7,-17.9,-2.2,4330
COc1cccc(NP(=O)(Oc2ccc(Cl)cc2)Oc2ccc(Cl)cc2)c1,-0.5,-3.9,-0.6,2247
Cc1ccc2c(c1)CCCO[C@]21O[C@H](CCO)C[C@H](O)[C@H]1O,1.4,-1.7,0.6,5909
COc1ccc2occ(C(=O)c3coc4ccc(O)c(CN(C)C)c34)c2c1,-0.9,-2.9,0.2,23271*
O=C(Nc1ccc(Br)cc1)C1CCN(C(=O)c2ccc(F)cc2)CC1,-1.0,3.5,0.5,2076
O=C(O)c1cc(N=Cc2c(O)c3ccccc3oc2=O)ccc1O,-7.3,-0.4,-2.4,3740
Cc1cc(NC(=O)Cn2nnc3sc4c(c3c2=O)CCC(C(C)(C)C)C4)no1 (stereo not drawn),-0.1,-3.8,?,24311*
Cc1ccc(S(=O)(=O)c2nc(C(C)(C)C)oc2N2CCOCC2)cc1,1.3,-2.1,0.1,16379*
COc1ccc(CC(=O)Nc2ccc(S(=O)(=O)Nc3nc(C)cc(C)n3)cc2)cc1,-5.1,2.7,2.2,19652*
COc1cccc(-n2nnc3c(=O)n(CC(=O)N4CCC(Cc5ccccc5)CC4)cnc32)c1,-3.7,-1.4,?,24394*
CN(C)S(=O)(=O)c1ccc(C(=O)OCC(=O)Nc2ccccc2OC(F)F)cc1,-1.7,-4.3,-1.7,23884*
O=C1CC(N2CCC(c3nc4ccccc4o3)CC2)C(=O)N1c1cc(Cl)cc(Cl)c1 (stereo not drawn),-0.7,-0.9,0.9,22844*
CCc1ccc(S(=O)(=O)c2ccc(-n3nc(C)cc3N)cc2)cc1,-0.1,-3.6,0.0,4015
CCOC(=O)c1c(-c2cc(OC)c(OC)c(OC)c2)csc1N,-0.8,-1.9,-0.1,3400
C=C(C)C1CC=C(C)C(=NNC(=O)c2ccncc2)C1 (stereo not drawn),2.6,-3.5,-0.8,4028
O=C(NNC(=S)Nc1ccccc1)c1cccs1,-3.4,4.7,0.7,10880
O=C(c1ccc(CS(=O)(=O)c2cccc(C(F)(F)F)c2)o1)N1CCN(c2ccccn2)CC1,-0.4,-3.7,?,23435*
CCCn1c2ccccc2c2nnc(SCC(=O)OCC)nc21,0.0,-8.3,0.2,2128
Cc1ccc(S(=O)(=O)N2CCN(S(=O)(=O)c3ccc(C)cc3)C3OCCOC32)cc1 (stereo not drawn),-1.1,-2.0,-1.5,16671*
SMILES,Anthrax LF prot,BoNT F protease,BoNT-A LC inh2,Bead autofluor
Cc1ccc(N/C=C/C(=O)c2sc(-c3ccccc3)nc2C)cc1,22.9,25.5,32.2*,2766
COc1cc(C(=O)Nc2ccc3c(c2)OCCO3)c(-n2cnnn2)cc1OC,-2.0,-1.4,-0.1,22353*
COc1ccc(CN2C(=O)c3cccnc3C2Nc2ccc(OC)c(Cl)c2)cc1 (stereo not drawn),-0.5,2.4,?,22056*
CCOC(=O)c1c(CN2CCCCC2C)oc2ccc(OC)cc12 (stereo not drawn),-0.7,-2.8,-1.6,22711*
COc1ccccc1NC(=O)c1cc(S(=O)(=O)N2CCC3(CC2)OCCO3)ccc1F,-0.4,0.8,-0.2,20818*
Cn1c(=O)n(C)c2cc(S(=O)(=O)N3CCOCC3)ccc21,0.4,-0.7,?,20981*
Cc1ccc(C2CC(c3ccccc3C)n3nc(N)nc3N2)cc1 (stereo not drawn),-8.4,-2.5,-0.4,6185
Cc1ccc(Oc2cnc3ccccc3n2)cc1,-4.2,-2.1,?,20600*
N=c1c2c(n(Cc3ccc(F)cc3)c3c1CCC3)CCCC2,1.8,-1.2,-0.5,4615
Cc1cc(C(=O)Nc2nc3c(s2)CCCC3)no1,-6.6,-1.6,0.2,23398*
COc1cc(CC(=O)Nc2nccs2)cc(OC)c1OC,-3.3,-3.7,?,22884*
C[N+]1(C2CCC3CCCC2C3O)CCCC1 (stereo not drawn),-0.4,3.8,0.4,2493
C=CCn1c(SCc2ccc(C#N)cc2)nnc1-c1ccccc1,1.5,-0.2,-0.2,22580*
